Measured values reported in the supplement of paper PMC13380429.

Tested on: Vero E6 infected with SARS-CoV-2
Assay: inhibition of SARS-CoV-2 cytopathic effect; higher = more antiviral protection, active = above 15
Settings: 48 h

Measured: inhibition of SARS-CoV-2 cytopathic effect

CCCN(CCC)CCc1ccc(OC)c(OCCc2ccccc2)c1
inactive: 1 nM -1.09% | 8.33 nM -0.82% | 100 nM 0.93% | 833.33 nM 0.13% | 10000 nM -2.05%

N[C@H](C(=O)O)c1ccc(O)c(C(=O)O)c1 [3-carboxy-4-hydroxyphenylglycine-(S)]
inactive: 1 nM -1.22% | 8.33 nM 0.105% | 100 nM -0.545% | 833.33 nM -1.18% | 10000 nM 0.39%

O=C(O)CCc1c[nH]c2ccccc12
inactive: 1 nM 0.05% | 8.33 nM -0.38% | 100 nM -1.18% | 833.33 nM -0.72% | 10000 nM -0.06%

CC(C)N1CCN(c2ccc(OCC3COC(Cn4cncn4)(c4ccc(Cl)cc4Cl)O3)cc2)CC1 (stereo not given) [terconazole]
inactive: 1 nM 1.55% | 8.33 nM 0.07% | 100 nM 4.2% | 833.33 nM -1.24% | 10000 nM 11.5%

O=C(c1ccc(C(=O)N2CCC(N3CCCC3)CC2)c(Nc2ccccc2)c1)N1CCC(N2CCCC2)CC1
inactive: 1 nM 0.43% | 8.33 nM -1.56% | 100 nM 0.31% | 833.33 nM -4.9% | 10000 nM -1.44%

O=C(NCCCNc1nc(Nc2cccc(NC(=O)N3CCCC3)c2)ncc1I)c1cccs1
inactive: 1 nM -2.02% | 8.33 nM -0.75% | 100 nM 0.52% | 833.33 nM -5.21% | 10000 nM -23.3%

CC1(C)CNc2cc(NC(=O)c3cccnc3NCc3ccncc3)ccc21 [motesanib]
inactive: 1 nM -2.26% | 8.33 nM -1.53% | 100 nM -1.67% | 833.33 nM 1.7% | 10000 nM 1.82%
